Assay outcomes: PubChem, National Center for Advancing Translational Sciences (NCATS)
TDP1 inh: qHTS Assay for Inhibitors of Tyrosyl-DNA Phosphodiesterase (TDP1). Tyrosyl-DNA phosphodiesterase 1 (Homo sapiens), Q9NUW8. recombinant TDP1, AlphaScreen DNA substrate cleavage. Potency, µM (top dose mostly 130 µM), for the others: at the highest dose activity change, negative = inhibition, actives largely listed as inhibitors. hit rate 0.28% among 350,000; note: nearly all actives have a fitted effect of over 40% in size
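Steps: enzyme plus compound, 15 min RT; add biotin/phosphotyrosine-FITC oligonucleotide (15 nM final), react 5 min; add donor/acceptor beads (10 ug/ml final), 10 min; read AlphaScreen. Tdp1 at 1 nM final.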
RECQ1 helicase: qHTS Assay for Inhibitors of RecQ-Like Dna Helicase 1 (RECQ1); ATP-dependent DNA helicase Q1 (Homo sapiens), P46063; RECQ1 DNA unwinding, red fluorescence kinetic read; Potency, µM (highest dose often 57.3 µM), inactives show at the top dose activity, negative = inhibition, most hits filed as inhibitors; hit rate 0.54% among 240,000;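 note: plate controls were vehicle for no effect and no enzyme for full effect; nearly all actives have a fitted effect of over 30% in size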
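RECQ1T1 50 nM; forked duplex (20 bp + 30-nt ss tails) 200 nM, ATP 2 mM final; pH 8.0, 2 mM MgCl2, 2.5 ug/ml poly(dI-dC); 15 min compound preincubation; discontinuous kinetic read over 2 h at RT.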
BLM inh: qHTS Assay for Inhibitors of Bloom's syndrome helicase (BLM); recombinant BLM DNA unwinding, fluorescence dequenching; Potency, µM (doses to about 56.1 µM), without a hit: at the highest dose activity change, negative = inhibition, hits mostly inhibitors; hit rate 0.2% among 350,000; AID 2528, 2010;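 note: plate controls were vehicle for no effect and no enzyme for full effect; nearly all actives have a fitted effect of over 35% in size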
FEN1 inhibitor: qHTS Assay for the Inhibitors of Human Flap endonuclease 1 (FEN1); P39748; AID 588795, 2011; Recombinant FEN1 flap cleavage, fluorescence, 15 min; hit rate 0.35% among 390,000; Potency, µM (series often up to 114 µM), for inactives: top-dose activity change, negative = inhibition, usual class: inhibitors; note: nearly all actives have a fitted effect of over 65% in size
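Read-out was taken twice, immediately and after 15 min, following addition of 50 nM substrate to 10 nM FEN1 that had sat with test compound for 15 min at room temperature. Curves came from a four-parameter Hill model.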
APEX1 inh: qHTS Assay for Inhibitors of the Human Apurinic/apyrimidinic Endonuclease 1 (APE1); recombinant APE1, TAMRA/BHQ-2 abasic DNA cleavage fluorescence; DNA repair nuclease/redox regulator APEX1 (Homo sapiens), P27695; hit rate 0.35% among 350,000; Potency, µM (top dose mostly 65.8 µM), for inactives: at the top dose activity change, negative = inhibition, actives largely listed as inhibitors; AID 2517, 2012;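 note: plate controls were vehicle for no effect and reference inhibitor for full effect; nearly all actives have a fitted effect of over 55% in size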
Target sequence (P27695 whole entry, looked up): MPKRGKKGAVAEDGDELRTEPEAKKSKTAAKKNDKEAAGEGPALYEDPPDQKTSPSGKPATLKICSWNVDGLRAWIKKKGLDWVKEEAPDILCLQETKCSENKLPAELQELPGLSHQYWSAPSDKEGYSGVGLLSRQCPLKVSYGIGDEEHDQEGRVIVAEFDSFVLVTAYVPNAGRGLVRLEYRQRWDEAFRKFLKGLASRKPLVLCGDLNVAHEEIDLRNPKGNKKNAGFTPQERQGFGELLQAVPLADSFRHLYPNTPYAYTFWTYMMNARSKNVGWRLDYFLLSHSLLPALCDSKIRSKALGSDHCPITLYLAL
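APE1 at 0.75 nM final was preincubated with compound 15 min at room temperature, then 50 nM double-stranded THF abasic-site substrate (5'-TAMRA/3'-BHQ-2) was added. Fluorescence (ex 525/em 598 nm) was read kinetically; third-minus-first read gave activity.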
Active calls of the source: *; i = inactive; ? = inconclusive; . = no result shown; [ ] = dose if it differs, or a comment. An excerpt weighted towards active compounds, which were near 0.92% of everything screened. Calls come from the whole dose curve; as a rule, active = well fitted curve in the direction sought with a large enough effect; inconclusive = small, poorly fitted or top-dose-only effect, or another doubt; inactive = no such curve, though single readings can be large; an effect the other way counts as inactive or inconclusive. Unless noted, % is set by controls: 0 for no effect and ±100 for the full control effect; potency is the fitted concentration of half-maximal effect.

SMILES	TDP1 inh	RECQ1 helicase	BLM inh	FEN1 inhibitor	APEX1 inh
Cc1ccc(OCC(=O)Oc2ccc(C)c(C)c2)cc1	50.1µM*	.	-5.5%	-5.1%	-42.2%
C[N+](C)(C)c1ccc(/C=C2\C=Cc3ccccc32)cc1	.	.	.	35.5µM*	.
O=C1c2c(O)cc(O)cc2O[C@H](c2ccc(O)c(O)c2)C1O (some centres not stated)	4.3%	14.1µM*	-5.1%	.	?
COc1ccc(/C=C/c2cc[n+](C)c3ccccc23)cc1OC	.	.	.	44.7µM*	.
CCN(CCO)c1ccc(NC(=S)Nc2cccc(S(=O)(=O)N(C)C)c2)cc1	0.0%	39.8µM*	-19.7%	-10.9%	?
CC[N+]1=C(C)C(C)(C)c2cc(C)ccc21	8.0%	25.1µM*	-10.2%	?	10µM*
COc1ccc(-c2c(-c3ccc(OCC(=O)NN)cc3O)n[nH]c2C(F)(F)F)cc1	0.0%	4.1%	12.6µM*	-9.7%	-3.0%
CCC[C@@H]1C[C@@H](C(=O)N[C@@H]([C@H]2O[C@H](SC)[C@H](O)[C@@H](O)[C@H]2O)[C@H](C)Cl)N(C)C1	.	.	.	.	-0.1%[21 µM]
COc1cccc(N2C(=O)c3ccccc3C2=O)n1	0.2%	.	.	.	.
O=C1CCc2cc(S(=O)(=O)Nc3ccc4ncccc4c3)ccc2N1	2.8%	.	.	.	.
CC(=O)N[C@H](Cc1c[nH]c2ccccc12)C(=O)O	.	.	.	-3.6%	.
CC#CCN1c2ccccc2[C@]23C[C@@H](C(=O)OC)N(S(=O)(=O)c4ccc(Br)cc4)C2=NC(C(=O)OC)=C(C(=O)OC)[C@H]13	9.8%[12.3 µM]	-12.8%[11.5 µM]	-5.3%[12.4 µM]	.	-1.3%[12.4 µM]
CC(C)(C)c1cc(=O)n(-c2ccccc2)[nH]1	2.5%	i	17.8µM*	4.3%	-9.5%
NC(N)=NCC1COC2(CCCCC2)O1 (configuration not stated)	.	.	.	.	4.5%[21 µM]
C#CCOCCOCCOCCNc1nc(N2CCN(C(=O)CCCCCCCCCCNC(=O)Cn3cc(C[C@@H](C)O)nn3)CC2)nc(N2CCN(C(=O)CCCCCCCCCCNC(=O)[C@H](CCCN=C(N)N)n3cc(C[C@@H](C)CC)nn3)CC2)n1	8.8%	.	.	89.1µM*	?
CCCCc1nc2c(c3c1C[C@H](C)OC3)CN(C(=O)Cc1cccc(OC)c1)CC2	4.9%[21 µM]	7.4%[11.5 µM]	2.7%[12.4 µM]	.	29.7%[12.4 µM]
CCOc1ccccc1NC(=O)c1ccc(OCC)c([N+](=O)[O-])c1	5.6%	0.3%	-1.2%	-0.7%	1.5%
CCNc1cc(O)ccc1C	4.8%	28.2µM*	.	-21.7%	47.2%
COc1ccc(-c2nc3ccc(C(=O)NCC(OC)OC)cc3nc2-c2ccc(OC)cc2)cc1	-1.2%	22.4µM*	-12.2%	-17.8%	12.7%
O=C(CSc1nnc(-c2ccco2)n1Cc1ccccc1)NCc1ccccc1	7.3%	-4.2%	5.7%	-0.3%	-2.1%
O=C(c1ccccc1)c1ccc2nc(-c3ccco3)c(-c3ccco3)nc2c1	-7.6%	?	14.1µM*	?	?
Cc1ccc(NC(=O)C(c2ccccc2)N2CCN(CC(=O)N3CCOCC3)CC2)cc1Cl (configuration not stated)	28.2µM*	.	.	-0.6%	10.6µM*
O=C(O)c1ccccc1NS(=O)(=O)c1ccc(NN=Cc2cccc(Cl)c2)c([N+](=O)[O-])c1	0.0%	.	.	?	?
C/C(=N/NC(=O)CSCc1ccc(Cl)cc1)c1cccc(NC(=O)c2ccccc2)c1	7.5%	i	-3.8%	-12.9%	?
C[n+]1ccc(/C=C/c2ccc([N+](C)(C)C)cc2)c2ccccc21	.	.	.	22.4µM*	.
